Screen size: about 16,000 compounds; about 70 (0.4%) were called active. No stated cut-off is given here; in the data, active means inhibition above about 50%; inactive means the rest. Shown is part of a subset that was picked to be rich in actives.

Chain of Kappa-type opioid receptor (Homo sapiens) (P41145 whole entry, looked up): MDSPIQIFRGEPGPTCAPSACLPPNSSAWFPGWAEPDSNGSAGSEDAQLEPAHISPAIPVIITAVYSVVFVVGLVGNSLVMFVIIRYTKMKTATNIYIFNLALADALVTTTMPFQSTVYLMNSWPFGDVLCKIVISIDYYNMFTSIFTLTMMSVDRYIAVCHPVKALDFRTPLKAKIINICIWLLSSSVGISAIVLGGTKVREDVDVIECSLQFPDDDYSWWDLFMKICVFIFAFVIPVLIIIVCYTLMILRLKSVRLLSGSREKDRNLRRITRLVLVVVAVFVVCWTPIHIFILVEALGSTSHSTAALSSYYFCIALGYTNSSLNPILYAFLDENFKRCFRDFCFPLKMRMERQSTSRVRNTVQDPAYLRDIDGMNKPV

The assay has as its target Kappa-type opioid receptor (Homo sapiens) (UniProt P41145). The experiment in a line: antagonists of human kappa opioid receptor OPRK1, Maybridge library (AID 652031). To be noted: OPRK1 cells, antagonist mode, fluorescence readout; at 9 µM; active compounds read high.
For `Cc1ccc2c(c1)C(=O)C(=O)S2`, the inhibition – broadly, the change of the read-out against control, counted positive when it falls – was -13.9% (inactive).
To `O=C(CSc1nc2ccccc2o1)N1CCC(n2cccc2)CC1` belongs 1.7% (inactive).
To `O=C(O)CCC(=O)Nc1ccccc1` belongs 9.6% (inactive); to `Cn1nc(C(C)(C)C)c(NC(=O)c2sccc2Cl)c1C(C)(C)C`, -1.9% (inactive).
Then `CC(C)NC(=O)NNc1c(Cl)cncc1Cl`, with 4.6% (inactive).
In the case of `O=c1oc2c3ccccc3c3oc(=O)sc3c2s1`, the inhibition was 13.6% (inactive).
In the case of `Cn1cc(C(=O)Nc2ccc(F)c(Cl)c2)c(N)n1`, the inhibition is 20.6% (inactive).
Then `Clc1ccc(CO/N=C/c2nc3ccccc3s2)cc1`, with 16.1% (inactive).
Then `NC(N)=N/C(N)=N/c1nnc(C(F)(F)F)s1`, with 13.1% (inactive); and `N/C(=N\OC(=O)c1cccc(Cl)c1)c1ccc2nonc2c1`, with 3% (inactive).
Then `N/C(=N/OC(=O)NC(=O)c1c(Cl)cccc1Cl)c1ccc(F)cc1F`, with -5.4% (inactive); and `CCOC(=O)C(NC(=O)c1ccco1)(Nc1cc(C)ccn1)C(F)(F)F` (centres undefined), with -1.7% (inactive).
Take `CC(C)(C)NC(=O)N/N=C/c1[nH]ncc1Br`: the inhibition is 1% (inactive).
To `CCOC(=O)CCSc1cc(-n2cccc2)c(Cl)cc1[N+](=O)[O-]` belongs -12.9% (inactive); to `COc1ccc(Cc2nc(C(C)(C)C)cs2)cc1`, 10.7% (inactive).
As to `FC(F)(F)c1ccc(/C=N/Nc2nccc(C(F)(F)F)n2)cc1`, the inhibition is 6.7% (inactive).
To `COc1ccc(/C=N/Nc2nc(C)cc(=O)[nH]2)c(OC)c1` belongs 10.6% (inactive).
As for `O=C(O)c1nccnc1C(=O)NCCSCc1c(F)cccc1Cl`, the inhibition was 2.6% (inactive).
To `CN(C)c1cc(-c2cc(Cl)sc2Cl)oc(=O)c1Cl` belongs -5% (inactive); to `CC(N)=NCCc1ccncc1`, -6% (inactive).
To `C/C(=N\NC(=S)Nc1cccc(F)c1)c1ccco1` belongs 14.4% (inactive); to `CCOC(=O)NC(=O)/C(=C/NC(C)C)C(=O)OCC`, 5.6% (inactive); to `O=C(Cn1nnc2ccccc21)NCCSCc1ccco1`, 6.7% (inactive).
Turning to `COc1cccc(C(=O)c2sc3nsc(SCc4ccc(F)cc4)c3c2N)c1`, the inhibition was 81.9% (active).
Then `O=C(CCc1ccc(O)cc1)N/N=C/c1cc(Cl)cc(Cl)c1O`, with 6.4% (inactive); and `Cc1ccc(S(=O)(=O)NNC(=S)NC(C)(C)C)cc1`, with -0.7% (inactive).
Then `N#C/C(=C\c1cccn1S(=O)(=O)c1ccccc1)C(=O)c1ccccc1`, with 7.4% (inactive); and `O=c1oc2ccc(Cl)cc2cc1-c1ccc([N+](=O)[O-])cc1`, with -18.5% (inactive); and `CCO/N=C\c1nn(S(C)(=O)=O)cc1Br`, with -12.1% (inactive).

The values are drawn from PubChem BioAssay AID652031 (The Scripps Research Institute Molecular Screening Center, 2013).
